Data on 19 molecules can be found in PubChem BioAssay (NCATS).

Inconclusive results are not listed. The source made the active and inactive calls. The call rests on the fitted dose curve; in most records, active means well fitted curve in the direction sought with a large enough effect; inconclusive means small, poorly fitted or top-dose-only effect, or another doubt; inactive means no such curve, though single readings can be large; an effect the other way counts as inactive or inconclusive.

Test [1] in a line: Quantitative High-Throughput drug screen in 47 multiple myeloma cell lines against the NCATS MIPE library collection: Delta47_JCRB cell viability assay (AID 1918925; further: nearly all actives have a fitted effect of over 45% in size; further: potency means the concentration at half of the fitted maximal effect). An outline of the steps: (§1)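 We plated 500 myeloma cells per well, pinned in MIPE 4.0 compounds, and incubated for 48 hours at 37C. ATP was then quantified with CellTiter-Glo, with DMSO and media-only wells defining 100% and 0%.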

The nature of test [2]: Quantitative High-Throughput drug screen in 47 multiple myeloma cell lines against the NCATS MIPE library collection: EJM_DSMZ cell viability assay (AID 1918926; further: nearly all actives have a fitted effect of over 30% in size; further: potency means the concentration at half of the fitted maximal effect). Summed up:
as §1

Test [3] is described as follows: Quantitative High-Throughput drug screen in 47 multiple myeloma cell lines against the NCATS MIPE library collection: AMO1_DSMZ cell viability assay (AID 1918927; further: nearly all actives have a fitted effect of over 30% in size; further: potency means the concentration at half of the fitted maximal effect). An outline of the steps:
as §1

The nature of test [4]: Quantitative High-Throughput drug screen in 47 multiple myeloma cell lines against the NCATS MIPE library collection: ARP1_JJKsccF8 cell viability assay (AID 1918928; further: nearly all actives have a fitted effect of over 40% in size; further: potency means the concentration at half of the fitted maximal effect). Summed up:
(§2)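 Cell viability inhibition in this qHTS is measured via ATP content (CellTiter-Glo) after 48 h drug exposure at 37 °C. Wells hold 500 cells; DMSO-treated wells define 100% and medium-only wells 0%.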

Test [5] is described as follows: Quantitative High-Throughput drug screen in 47 multiple myeloma cell lines against the NCATS MIPE library collection: ARD_JJKsccE7 cell viability assay (AID 1918929; further: potency means the concentration at half of the fitted maximal effect). An outline of the steps: as §1
Test [6] can be described thus: Quantitative High-Throughput drug screen in 47 multiple myeloma cell lines against the NCATS MIPE library collection: Karpas620_DSMZ cell viability assay (AID 1918959). Further: nearly all actives have a fitted effect of over 30% in size. Further: potency means the concentration at half of the fitted maximal effect. An outline of the steps:
(§3)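 Relative luminescence from CellTiter-Glo served as the viability signal, referenced to DMSO-treated (100%) and cell-free medium (0%) controls. Treatment lasted 48 hours at 37C with 500 cells per well.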

Test [7] in a line: Quantitative High-Throughput drug screen in 47 multiple myeloma cell lines against the NCATS MIPE library collection: H1112_PLB cell viability assay (AID 1918967; further: nearly all actives have a fitted effect of over 30% in size; further: potency means the concentration at half of the fitted maximal effect). An outline of the steps:
as §1

A short description of test [8]: Quantitative High-Throughput drug screen in 47 multiple myeloma cell lines against the NCATS MIPE library collection: Karpas25_ECACC cell viability assay (AID 1918968; further: nearly all actives have a fitted effect of over 35% in size; further: potency means the concentration at half of the fitted maximal effect). An outline of the steps:
as §1

Test [9] in a line: Quantitative High-Throughput drug screen in 47 multiple myeloma cell lines against the NCATS MIPE library collection: KMM1_JCRB cell viability assay (AID 1918960). Further: nearly all actives have a fitted effect of over 30% in size. Further: potency means the concentration at half of the fitted maximal effect. Summed up: as §2
Test [10] can be described thus: Quantitative High-Throughput drug screen in 47 multiple myeloma cell lines against the NCATS MIPE library collection: KHM11_PLB cell viability assay (AID 1918962). Further: nearly all actives have a fitted effect of over 35% in size. Further: potency means the concentration at half of the fitted maximal effect. Summed up: as §3
Test [11] is described as follows: Quantitative High-Throughput drug screen in 47 multiple myeloma cell lines against the NCATS MIPE library collection: JIM3_ECACC cell viability assay (AID 1918963; further: nearly all actives have a fitted effect of over 35% in size; further: potency means the concentration at half of the fitted maximal effect). An outline of the steps: as §3
Test [12] can be described thus: Quantitative High-Throughput drug screen in 47 multiple myeloma cell lines against the NCATS MIPE library collection: JJN3_DSMZ cell viability assay (AID 1918966; further: nearly all actives have a fitted effect of over 50% in size; further: potency means the concentration at half of the fitted maximal effect). Summed up:
as §1

Test [13] in a line: Quantitative High-Throughput drug screen in 47 multiple myeloma cell lines against the NCATS MIPE library collection: KMS27_JCRB cell viability assay (AID 1918970). Further: nearly all actives have a fitted effect of over 30% in size. Further: potency means the concentration at half of the fitted maximal effect. An outline of the steps:
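Viability inhibition screen, 48 h compound exposure, luminescent ATP read-out.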

Test [14] in a line: Quantitative High-Throughput drug screen in 47 multiple myeloma cell lines against the NCATS MIPE library collection: KMS12BM_JCRB cell viability assay (AID 1918971). Further: nearly all actives have a fitted effect of over 35% in size. Further: potency means the concentration at half of the fitted maximal effect. Summed up: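 Viability readout: CellTiter-Glo luminescence following 5 min room-temperature incubation with reagent. Prior exposure: 48 h, 37C, humidified 5% CO2, 500 cells per well.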
Test [15] can be described thus: Quantitative High-Throughput drug screen in 47 multiple myeloma cell lines against the NCATS MIPE library collection: JIM1_ECACC cell viability assay (AID 1918964; further: potency means the concentration at half of the fitted maximal effect). Summed up:
as §1

The nature of test [16]: Quantitative High-Throughput drug screen in 47 multiple myeloma cell lines against the NCATS MIPE library collection: INA6_PLB cell viability assay (AID 1918965; further: nearly all actives have a fitted effect of over 55% in size; further: potency means the concentration at half of the fitted maximal effect). Summed up:
as §3

Test [17] in a line: Quantitative High-Throughput drug screen in 47 multiple myeloma cell lines against the NCATS MIPE library collection: FR4_PLB cell viability assay (AID 1918924; further: nearly all actives have a fitted effect of over 35% in size). Summed up:
as §3

Test [18] in a line: Quantitative High-Throughput drug screen in 47 multiple myeloma cell lines against the NCATS MIPE library collection: Karpas417_ECACC cell viability assay (AID 1918961). Further: potency means the concentration at half of the fitted maximal effect. The following applies: Karpas417 myeloma viability, CellTiter-Glo ATP luminescence, 48 h; viability (% of DMSO): at 45.8 µM (top of the series). Summed up:
as §3

Regarding `CC(C)[C@H](N)C(=O)OCCOCn1cnc2c(=O)[nH]c(N)nc21`, the Potency entry in test [1], in test [2], in test [4], in test [5], in test [6] and in test [7] was “inactive” throughout. Also, the Potency entry in test [8] was “inactive”. Besides, the Potency in [3] is 26.4 µM (active).
Regarding `O=c1c(O)c(-c2cc(O)c(O)c(O)c2)oc2cc(O)cc(O)c12`, the Potency entry in [1], in [2], in [3], in [5], in test [6] and in test [9] was “inactive” in each case. Besides, the Potency result in test [10], in test [11], in test [7] and in test [13] was “inactive” each time. Besides, the results for the Potency in [12] and in test [14] were 20.9 µM (active) and 23.5 µM (active), respectively.
Regarding `CC(=O)N1CCN(c2ccc(OC[C@H]3CO[C@](Cn4ccnc4)(c4ccc(Cl)cc4Cl)O3)cc2)CC1`, the Potency is 18.7 µM (active) in test [1]; 8.33 µM (active) in [2]; 7.43 µM (active) in [3]; 5.26 µM (active) in test [6]; 5.26 µM (active) in test [9]; 8.33 µM (active) in test [7]. Also, the Potency result in test [15] was “inactive”.
In the case of `CC(C)c1ccc2c(c1)c(SC(C)(C)C)c(CC(C)(C)C(=O)O)n2Cc1ccc(Cl)cc1`, the Potency in [1] was 26.4 µM (active); in test [8], 20.9 µM (active); in [14] it was 20.9 µM (active). For the same molecule, the Potency result in test [3], in test [6], in test [9], in test [10], in test [15] and in test [13] was “inactive” each time.
Take `CCCCCCCCOc1ccccc1C(=O)Nc1ccc(C(=O)OCC[N+](C)(CC)CC)cc1`: the Potency is 18.7 µM (active) in test [1]; 20.9 µM (active) in test [4]; 5.9 µM (active) in test [6]; 9.35 µM (active) in test [8]; 6.62 µM (active) in test [13]; 18.7 µM (active) in test [14]. In addition, the Potency result in test [3] and in [5] was “inactive” throughout.
Consider `Cn1c(NCCN(CCO)CCCc2ccc([N+](=O)[O-])cc2)cc(=O)n(C)c1=O`, for which the Potency result in test [2], in [4] and in test [7] was “inactive” each time. Besides, the Potency was 18.7 µM (active) in [3] and 26.4 µM (active) in test [13].
On to `COc1cc(C(C)=O)ccc1OCCCN1CCC(c2noc3cc(F)ccc23)CC1`, for which the Potency entry in test [2], in test [11] and in test [7] was “inactive” throughout. Moreover, the Potency in [16] is 14.8 µM (active); in [8] it was 1.87 µM (active).
Take `CN(C)C(=O)COC(=O)Cc1ccc(OC(=O)c2ccc(N=C(N)N)cc2)cc1`: the Potency result in test [17] and in test [4] was “inactive” in each case. The Potency in test [6] was 7.43 µM (active); in test [10], 0.662 µM (active); in test [16] it was 1.48 µM (active); in [7] it was 14.8 µM (active).
On to `Cc1ccc(C(=O)c2cc(O)c(O)c([N+](=O)[O-])c2)cc1`, for which the Potency in test [1] was 26.4 µM (active); in [5], 20.9 µM (active); in [8], 26.4 µM (active); in [13] it was 23.5 µM (active). In addition, the Potency result in test [4] was “inactive”.
With `Clc1ccc(C(Cn2ccnc2)OCc2ccsc2Cl)c(Cl)c1` (stereo unspecified), the Potency in test [2] was 14.8 µM (active); in test [3], 18.7 µM (active); in test [18], 18.7 µM (active); in [8] it was 20.9 µM (active); in test [13], 26.4 µM (active). Also, in [12], the Potency entry is “inactive”.
Turning to `c1ccc2[nH]c(-c3cscn3)nc2c1`, the Potency result in test [1], in test [3], in [4], in test [5], in [9] and in test [11] was “inactive” in each case. For the same molecule, the Potency entry in test [16], in [7], in test [8] and in [14] was “inactive” throughout.
As to `COc1cc2nc(N3CCN(C(=O)C4CCCO4)CC3)nc(N)c2cc1OC` (stereo unspecified), the Potency result in test [1], in test [2], in test [6], in test [10], in test [11] and in [7] was “inactive” throughout. The Potency result in test [8] is “inactive”.
As for `C[C@@H](N)C1CCC(C(=O)Nc2ccncc2)CC1` (stereo partly specified), the Potency result in [2], in test [3], in test [4], in [6] and in [9] was “inactive” throughout. Moreover, the results for the Potency in test [7] and in test [8] were 14.8 µM (active) and 26.4 µM (active), respectively.
On to `CCc1nc(N)nc(N)c1-c1ccc(Cl)cc1`, for which the Potency entry in test [1], in test [2], in test [6], in [10] and in test [15] was “inactive” throughout. Besides, the Potency in test [3] was 1.48 µM (active); in test [11], 2.35 µM (active).
On to `NCCCCNCCCN`, for which the Potency in [1] was 23.5 µM (active); in test [2], 23.5 µM (active); in [4], 16.6 µM (active); in test [6], 18.7 µM (active); in [11], 18.7 µM (active); in [16], 11.8 µM (active). Also, the Potency in test [12] is 2.96 µM (active); in [8], 18.7 µM (active); in [14], 20.9 µM (active). The Potency entry in test [3] and in test [5] was “inactive” throughout.
On to `O=C(CCc1ccc(O)cc1)c1c(O)cc(O)cc1O`, for which the Potency in [1] was 0.118 µM (active); in test [3], 0.59 µM (active); in test [4] it was 1.32 µM (active); in test [5], 0.372 µM (active); in test [6], 1.32 µM (active); in test [18], 0.132 µM (active). For the same molecule, the Potency was 0.059 µM (active) in test [10]; 0.418 µM (active) in test [16]; 0.148 µM (active) in test [7]; 0.187 µM (active) in test [8]; 1.05 µM (active) in test [13]; 0.332 µM (active) in test [14].
For the molecule `Cc1c(C(=O)NN2CCCCC2)nn(-c2ccc(Cl)cc2Cl)c1-c1ccc(Cl)cc1`, in [2], the Potency result was “inactive”. Besides, the Potency in test [3] is 16.6 µM (active); in test [5], 16.6 µM (active); in test [6], 20.9 µM (active); in [9] it was 23.5 µM (active); in [11] it was 23.5 µM (active); in test [15], 11.8 µM (active). Besides, the Potency in test [7], in [8] and in test [14] was 23.5 µM (active) in each case.
Regarding `COCCCN1CCC(NC(=O)c2cc(Cl)c(N)c3c2OCC3)CC1`, the Potency in test [1] is 18.7 µM (active); in test [3], 14.8 µM (active); in [5] it was 20.9 µM (active); in test [9] it was 20.9 µM (active); in test [11], 18.7 µM (active); in test [15] it was 16.6 µM (active). In test [13], the Potency is 18.7 µM (active).
As for `Oc1ccc(-c2nc(-c3ccc(F)cc3)c(-c3ccncc3)[nH]2)cc1`, the Potency in test [1] is 5.9 µM (active); in test [12], 9.35 µM (active); in [7], 8.33 µM (active); in [8], 7.43 µM (active). The Potency entry in [3], in test [5], in test [6], in [9] and in test [13] was “inactive” in each case.
